Assay outcomes deposited in PubChem by The Scripps Research Institute Molecular Screening Center.
HTR5A ag: HTR5A agonists in luminescence cell assay, primary screen, counter-screen for OPRM1-OPRD1 heterodimer agonist project, full-deck HTS | 5-hydroxytryptamine receptor 5A (Homo sapiens), P47898 | AID 504692, 2011 | activation, % at 9.3 µM | cell-based | 0.61% of 340,000 active; in the data active = activation mostly above about 9.5%, no sharp cut-off; inactive = mostly below about 7.6%
OPRM1-OPRD1 inv: inverse agonists of MOR-DOR heterodimerization, primary screen, cell-based, luminescence; Mu-type opioid receptor (Homo sapiens) + Delta-type opioid receptor (Homo sapiens), …; cell-based MOR-DOR heterodimer luminescence, inverse agonism; inhibition, % at 9.3 µM; 0.21% of 340,000 active; AID 504357, 2011; in the data active = inhibition above about 22%, passing the limit was not always enough
HTR5A inv ctr: HTR5A inverse agonists in luminescence cell assay, primary screen, counter-screen for OPRM1-OPRD1 heterodimer inverse agonist project, full-deck HTS | AID 504634, 2011 | HTR5A cell line, inverse agonism | 0.083% of 340,000 active | inhibition, % at 9.3 µM; in the data active = inhibition mostly above about 23%, no sharp cut-off; inactive = mostly below about 18%
m5-HT2A agonist: mouse Htr2a agonists via beta-arrestin recruitment, primary screen, cell-based, luminescence; 5-hydroxytryptamine receptor 2A (Mus musculus), P35363; CHO-K1 mHTR2A beta-arrestin complementation; percent of 30 µM serotonin response; activation, % at 7.6 µM; 0.66% of 360,000 active; AID 624169, 2012;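 active = activation above a run cutoff, the mean activation of all tested compounds plus 3 SD, cut at about 14% in these data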
Target sequence (P35363 whole entry, looked up): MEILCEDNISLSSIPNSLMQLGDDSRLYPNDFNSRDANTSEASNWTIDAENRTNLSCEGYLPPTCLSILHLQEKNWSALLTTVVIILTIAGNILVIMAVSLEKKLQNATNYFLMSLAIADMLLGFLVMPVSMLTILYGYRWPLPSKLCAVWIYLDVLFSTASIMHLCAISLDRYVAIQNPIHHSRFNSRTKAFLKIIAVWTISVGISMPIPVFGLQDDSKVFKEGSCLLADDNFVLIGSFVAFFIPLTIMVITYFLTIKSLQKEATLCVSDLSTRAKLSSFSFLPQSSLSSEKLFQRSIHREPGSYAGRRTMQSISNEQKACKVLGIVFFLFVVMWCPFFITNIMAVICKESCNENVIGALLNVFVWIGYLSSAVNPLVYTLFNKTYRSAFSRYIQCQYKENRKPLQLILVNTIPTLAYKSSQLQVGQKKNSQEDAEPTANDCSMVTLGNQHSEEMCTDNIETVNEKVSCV
MOR-DOR ag: agonists of OPRM1-OPRD1 heterodimerization, primary screen, cell-based, luminescence; Mu-type opioid receptor (Homo sapiens) + Delta-type opioid receptor (Homo sapiens), …; cells; activation, % at 9.3 µM; 0.3% of 340,000 active; AID 504326, 2011; in the data active = activation above about 18%
OPRM1 ag: OPRM1 agonists via beta-arrestin recruitment, confirmation, counter-screen for mouse HTR2A agonist project, cell-based, luminescence, single concentration; shares compounds with m5-HT2A agonist; U2OS OPRM1 beta-arrestin PathHunter; DMSO 0%, DAMGO 9.3 µM 100%; activation, % at 9.3 µM; 5.3% of 2,300 active; AID 624380, 2012;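 active = mean activation above the mean of DMSO-only wells plus 3 SD, cut at about 0.5% in these data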
m5-HT2A ag conf: mouse HTR2A agonists, beta-arrestin recruitment, confirmation, cell-based, luminescence, CHO-K1 PathHunter, triplicate | 19% of 2,300 active | shares compounds with m5-HT2A agonist | activation, % at 7.6 µM | DMSO 0%, 30 µM serotonin 100%;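 active = mean activation across triplicates above the hit threshold derived in the original primary screen, cut at about 15% in these data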
Numbers stand for hits; - = inactive; . = no result shown. In the library only some 1.6% were active in any assay of this set; here they are far more common.

SMILES | HTR5A ag | OPRM1-OPRD1 inv | HTR5A inv ctr | m5-HT2A agonist | MOR-DOR ag | OPRM1 ag | m5-HT2A ag conf
CCCC#Cc1cnc2c(c1)C(=O)N([C@H](C)CO)C[C@H](C)[C@@H](CN(C)C(=O)CCN1CCCCC1)O2 | . | . | . | - | . | . | .
O=C(Cc1ccccc1)NCc1ccc2c(c1)OCO2 | - | - | - | - | - | . | .
CCc1nc2c(OCC(N)=O)cccn2c1N(C)C(=O)c1cccs1 | . | . | . | - | . | . | .
COc1ccc(-c2cc3c(c4c2ccn4C)C2CCC3C2)cc1OC (stereo not drawn) | . | . | . | - | . | . | .
O=C(CC[C@H]1O[C@@H](n2cnc3c(NC(=O)c4ccccc4)ncnc32)[C@H](O)[C@@H]1O)NCCCN1CCCC1=O | . | . | . | - | . | . | .
CC(=O)NC(c1ccccc1)c1nc(-c2cc(F)cc(F)c2)cs1 (stereo not drawn) | . | . | . | - | . | . | .
CCOC(=O)CCCNC(=O)COc1ccccc1C#N | - | - | - | 19.2 | - | - | -
CC(NC(=O)Nc1ccccc1C(F)(F)F)C1CCCO1 (stereo not drawn) | - | - | - | 26 | - | - | -
FC(F)(F)c1ccccc1NC(=S)NC1CCN(Cc2ccccc2)CC1 | - | - | - | 17 | - | - | -
CC(=O)NC(Cc1ccccc1)C(=O)NC1CCN(C(=O)c2cnccn2)CC1 (stereo not drawn) | - | - | - | 19.4 | - | - | -
O=C(CNC(=O)c1ccccc1F)OCc1nc2ccccc2s1 | - | - | - | - | - | . | .
COc1cccc2c1Oc1ncccc1N(C(=O)CCC(=O)NCc1ccccc1Cl)C2 | - | - | - | 17.3 | - | - | -
CC(=O)NC(Cc1ccccc1)C(=O)NC1CCN(C(=O)c2ccc([N+](=O)[O-])cc2)CC1 (stereo not drawn) | - | - | - | - | - | . | .
CCCC(=O)NC(c1cccs1)c1cc([N+](=O)[O-])c2cccnc2c1O (stereo not drawn) | - | - | - | - | - | . | .
CCC(=O)N1CCC(C)(C(=O)Nc2ccc3c(c2)OCCO3)C1 (stereo not drawn) | . | . | . | - | . | . | .
CC(C)Cn1c(SCC(=O)NCCCN2CCCC2=O)nc2ccccc21 | - | - | - | 16 | - | - | -
CN(C)c1ccc(C(=O)c2ccccc2C(=O)O)c(O)c1 | - | - | - | 17 | - | - | -
Cc1ccc(-c2cc(-c3ccco3)c3c(N)c(C(=O)NN)oc3n2)cc1 | - | - | - | 15 | - | - | -
CCCCC(=O)N(C)c1c(CC)nc2c(OCCOc3ccccc3)cccn12 | . | . | . | 24.9 | . | - | -
Cc1ccc(-c2csc(NC(=O)CSc3ncn(-c4ccccc4)n3)n2)cc1 | - | - | - | - | - | . | .
O=S(=O)(c1ccccc1C(F)(F)F)N1CCN(S(=O)(=O)c2ccccc2C(F)(F)F)CC1 | - | - | - | - | - | . | .
N#Cc1cccc(OC(=O)C2CCN(C(=O)c3ccc(F)cc3)CC2)c1 | . | . | . | - | . | . | .
CCn1cc(CN2CCC(C(=O)Nc3ccc(Oc4ccccc4F)cc3)CC2)cn1 | . | . | . | 14.6 | . | - | -
CCOc1cc(-c2c(C)c(C)nc(N)c2C#N)ccc1O | - | - | - | 15 | - | - | 24
Cc1ccc(-c2nc(S(=O)(=O)c3ccc(F)cc3)c(SCC(=O)NCC3CCCO3)o2)cc1 (stereo not drawn) | - | - | - | - | - | . | .
Cc1ccc2nc3n(c(=O)c2c1)-c1ncccc1C(=O)NC3Cc1ccc(O)cc1 (stereo not drawn) | . | . | . | - | . | . | .
